Consider 22 sequences from the supplement of paper PMC6555819.

The assay deals with RARg homodimer (NR concentration 270 nM). Nature of the assay: PBM binding z-score (relative to random genomic background probes); higher = stronger binding; sequences stand for … in GC…GCGATTGACAGCGTAGAATGAAGG
The method, boiled down:
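Ligand-free nuclear receptor dimers were applied to custom Agilent 4×180K protein-binding microarrays whose double-stranded probes carried direct-repeat seeds, single-nucleotide variants, half-site ablations and random human genomic background sequences in 34-nt variable regions. Incubation lasted 1 h. Binding z-scores were computed against the random background probes from regression-normalized fluorescence.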
Regarding GCTAGCAGGCCATTTGGGTAACTCAATGACGGGC, the PBM binding z-score was -0.283.

The sequence TCATATAGGTAAATGTTAGGTGAAAGTCCGATCT showed a PBM binding z-score of 0.326.

The sequence ATCTCTAGGTAACCGAGTTCAGTGAATGCCGAAC displayed a PBM binding z-score of 0.669.

Sequence TCAGACAGGTGAATGTAACTCAGGTACGCAGTCG showed a PBM binding z-score of 0.476.

Regarding AGAATTAGGTTATTAAGATCAGGGAATTGCGGTC, the PBM binding z-score was 0.569.

The sequence TCTCGGAGCACACGAAAGGTCAGAGCTCGACATC displayed a PBM binding z-score of 3.53.

Take TCATATGGGTAAATGCTAGGTGAAAGTCCGATCT: the PBM binding z-score is -0.0205.

Sequence ATATGTAGGTTAAGGGTGATTCAGGTTGGTTCGC registered a PBM binding z-score of 1.06.

In the case of TGAATGAGGTTATAAGATTAGGGAACGTTGCAAA, the PBM binding z-score is 1.01.

For the sequence TCTGTTAGGTCAGTTGGTCAGCTAACGAGCTGCC, the PBM binding z-score worked out at 4.2.

With GCTAGCGGGCCATTTGGGTCACTCAATGACGGGC, the PBM binding z-score came out at 1.19.

Sequence CAAACTAGGTCACCAAAGGTCAAAGTCGAATGAC returned a PBM binding z-score of 8.54.

Turning to TTACCAAGGTGAAAGGTAGTTGATGCACGCCTTG, the PBM binding z-score came to 0.73.

In the case of TCGAGTAGGTGACCAATGGGGCATTCAGCTTTCT, the PBM binding z-score stood at 0.0885.

CTTACTGGGCCACGAAAGGTCATTGATTCAGTGA gave a PBM binding z-score of 4.77.

In turn, ATATGTAGGTTAGCTTGGGTCATTCAGACTAGGC returned a PBM binding z-score of 1.67.

In turn, CCTTACGGGTCAAGGTGATAGCACGGGTGGTACG returned a PBM binding z-score of 4.64.

In turn, GCTTGTAGATCAAGGTTCAGAAAGACTAAGCTAA yielded a PBM binding z-score of 0.173.

The sequence TCACCAAGGTGAAGGTCGTTGATCCCTCTGTAGA yielded a PBM binding z-score of 1.08.

Sequence TAGCCTAGGTCATGGGACAGTATACCACGCGAAC yielded a PBM binding z-score of 4.59.

In turn, CCTTGCAGGCCAATCTGGGTCACTCAAGGCTTGA displayed a PBM binding z-score of 1.42.

TATACAGGGTCAAAGGCCAGGGTACGAATGTCGA registered a PBM binding z-score of 5.14.
